# The whole screen tested about 390,000 compounds, of which about 2,600 (0.67%) were called active. The sample as a whole holds a higher share of actives than the screen did. Values without a mark were called inactive.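 The calls were made as follows: active = mean inhibition of replicates at least 50% and at least half of replicates each reaching 50%; inconclusive = half or more replicates reach 50% but mean below 50%; inactive = the rest.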
# Molecular target: Transforming acidic coiled-coil-containing protein 3 (Homo sapiens) (UniProt Q9Y6A5)
# Experiment: inhibitors of ARNT PAS-B binding to TACC3 – biochemical, AlphaScreen, single concentration, primary screen (AID 623870);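 also: 0% = complete ARNT plus TACC3 wells and 100% = ARNT alone without TACC3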
# Conditions: AlphaScreen His-ARNT PAS-B/GST-TACC3 binding, luminescence; at 9.99 µM; hits give high values; TACC3 fragment carries E629A point mutation
row,SMILES,inhibition
1,CCCN1C[C@@H](C)[C@H](OC)CN(C)C(=O)c2ccc(NC(=O)C3CCOCC3)cc2OC[C@@H]1C,-0.135%
2,C[C@@H]1CN([C@@H](C)CO)C(=O)c2cc(C#CC3CCCCC3)cnc2O[C@H]1CN(C)S(=O)(=O)c1ccccc1,10.2%
3,CCC(=O)N1C[C@H](C)[C@H](OC)CN(C)C(=O)c2ccc(NS(C)(=O)=O)cc2OC[C@H]1C,0.229%
4,OCCn1c(-c2ccccc2)csc1=Nc1ccccc1,51% (active)
5,C[C@@H]1CN([C@@H](C)CO)C(=O)c2cc(NC(=O)Cc3ccccc3)ccc2O[C@@H](C)CCCCO[C@H]1CN(C)C(=O)Nc1cccc2ccccc12,1%
6,CCCNC(=O)[C@H]1[C@H](CO)[C@H]2Cn3c(ccc(C4=CCCC4)c3=O)[C@H]2N1C(=O)CC,-1.64%
7,C/C(=N\Nc1nc(N2CCOCC2)nc(N2CCOCC2)n1)c1ccc([N+](=O)[O-])cc1,15.4%
8,COc1ccc(NC(=O)N(C)C[C@@H]2Oc3c(NC(=O)C4CCOCC4)cccc3C(=O)N([C@H](C)CO)C[C@@H]2C)cc1,26.5%
9,COc1cc(SC#N)ccc1N=Cc1c(C)[nH]n(-c2ccc(C)cc2)c1=O,2.45%
10,O=C(NC1CCCC1)[C@H]1[C@H](CO)[C@H]2Cn3c(ccc(-c4ccccc4F)c3=O)[C@@H]1N2C(=O)CC1CC1,-1.58%
11,CCCN(C)C[C@@H]1Oc2cc(-c3ccc(C)cc3)ccc2S(=O)(=O)N([C@@H](C)CO)C[C@H]1C,3.53%
12,CO[C@@H]1CN(C)C(=O)c2cc(NC(=O)C3CCC3)ccc2OC[C@H](C)N(Cc2ccccn2)C[C@H]1C,2.51%
13,O=C(NC[C@@H]1[C@@H](c2ccccc2)[C@@H](CO)N1Cc1ccccn1)C1CCC1,23.8% (active)
14,O=C(NCC[C@@H]1CC[C@H](NC(=O)Nc2cc(F)ccc2F)[C@@H](CO)O1)Nc1ccc(Cl)cc1,-4.66%
15,C[C@H]1CN([C@@H](C)CO)S(=O)(=O)c2ccc(-c3ccncc3)cc2O[C@@H]1CN(C)C(=O)CC1CC1,-7.68%
16,CC(C)(C)[S@](=O)N1Cc2cc(C(=O)N3CCCCC3)nc(-c3cccc(-c4ccccc4F)c3)c2[C@@H]1CCO,9.08%
17,O=C(C[C@H]1CC[C@H]2[C@@H](COC[C@H](O)CN2Cc2ccncc2)O1)NCC1CC1,14.4%
18,OC[C@H]1[C@@H](c2ccc(C#CC3(O)CCCC3)cc2)[C@H]2CN(Cc3cncnc3)CCCCN21,0.497%
19,Cn1c(=NC(=O)c2cnccn2)sc2ccccc21,50.2% (active)
20,CCc1n[nH]c(=S)n1/N=C/c1c[nH]c2ccc(Br)cc12,-4.96%
21,CO[C@H]1CN(C)C(=O)c2cc(NC(=O)C3CCOCC3)ccc2OC[C@@H](C)N(Cc2cccnc2)C[C@@H]1C,-4.49%
22,Cc1cc(F)ccc1S(=O)(=O)N1CCCOC1CNC(=O)C(=O)NCCC1=CCCCC1 (stereo not drawn),3.52%
23,Cc1ccc(S(=O)(=O)N(C)C[C@@H]2Oc3c(NC(=O)c4nc5ccccc5s4)cccc3C(=O)N([C@H](C)CO)C[C@@H]2C)cc1,9.91%
24,Cc1cccc(-n2cnc(C(=O)NNC(=S)Nc3ccccc3)c2)n1,70.3% (active)

row,SMILES,inhibition
1,CC1=NNC(=O)C1CC(=O)N/N=C/c1ccncc1 (stereo not drawn),3.25%
2,Cc1nnc(N/N=C/c2ccccn2)[nH]c1=O,61.4% (active)
3,CC1CCN(S(=O)(=O)c2nnc(NC(=O)COc3ccccc3F)s2)CC1,31.3%
4,Cc1noc(C)c1NC(=O)N[C@H]1C=C[C@@H](CC(=O)Nc2ccccc2)O[C@H]1CO,-3.76%
5,CC(C)n1cnc2c(NCc3ccccc3)cc(OCC3CCN(C)CC3)cc21,28.3% (active)
6,N#Cc1c(N2CCCCC2)nc(N)c2c(N)nc(SCC(=O)O)cc12,80.8% (active)
7,COCC(=O)N1[C@H](CNC(=O)c2ccccn2)[C@H](c2ccccc2)[C@@H]1CO,0.322%
8,C[C@@H]1CN([C@H](C)CO)C(=O)Cc2cc(NC(=O)Nc3cccc4ccccc34)ccc2O[C@@H]1CN(C)Cc1ccc(C(=O)O)cc1,-8.02% (active)
9,CN(C)C(=O)c1cccc(-c2ccc3c(c2)[C@H]2[C@H](CCN2C(=O)Cc2ccccc2)[C@H](CO)N3)c1,-7.24%
10,CCOc1cc(N2CCOCC2)c(OCC)cc1NC(=O)COc1cccc2cccnc12,59.4% (active)
11,COC(=O)[C@@H]1CCCN1C(=O)c1cc(COc2cccc3cccnc23)on1,6.38%
12,CO[C@H]1CN(C)C(=O)c2ccc(NC(C)=O)cc2OC[C@@H](C)N(C(=O)c2ccncc2)C[C@@H]1C,34.9%
13,COCC#Cc1cnc2c(c1)C(=O)N([C@@H](C)CO)C[C@@H](C)[C@H](CN(C)C(=O)c1cnccn1)O2,4.05%
14,C[C@@H]1CCCCO[C@@H](CN(C)S(=O)(=O)c2cn(C)cn2)[C@H](C)CN([C@H](C)CO)C(=O)c2cc(NC(=O)NC3CCCCC3)ccc2O1,-15%
15,Cc1ccc(NC(=O)CSc2nnc(CNC(=O)c3ccccc3F)o2)cc1Cl,2.2%
16,CCCC(=O)Nc1ccc2c(c1)OC[C@H](C)N(CCC)C[C@@H](C)[C@@H](OC)CN(C)C2=O,1.16%
17,CO[C@@H]1CC[C@@H]2CCOc3ccc(C#N)cc3C(=O)N(C)C[C@@H](C)C(=O)N(C)C[C@@H]1O2,-7.05%
18,N/C(Cc1ccc([N+](=O)[O-])cc1)=N\OC(=O)COc1ccc2ccccc2c1,1.55%
19,COc1ccc(S(=O)(=O)N(C)C[C@@H]2Oc3ncc(C#Cc4ccc(F)cc4)cc3C(=O)N([C@H](C)CO)C[C@@H]2C)cc1,-1.03%
20,CCN(CC)c1ccc(/C=N/NC(=O)CNC(=O)c2cccs2)cc1,-3.55%
21,Cc1ccc(S(=O)(=O)N2CC(C)N(S(C)(=O)=O)C2)cc1 (stereo not drawn),-0.994%
22,O=C(C[C@@H]1C[C@@H]2c3cc(NC(=O)C4CCC4)ccc3O[C@@H]2[C@@H](CO)O1)NCc1ccccc1,-8.97%
23,O=C(Nc1nncs1)c1cccc(S(=O)(=O)N2CCCCC2)c1,-5.27%
24,CCNC(=O)[C@H]1[C@H](CO)[C@H]2Cn3c(ccc(-c4cccc(OC)c4)c3=O)[C@H]2N1Cc1nccs1,-9.07%
